Consider 7 molecules from PubChem BioAssay (NCATS).

Assay [1] concerns the target Cytochrome P450 1A2 (Homo sapiens) (UniProt P05177). Description: p450-cyp1a2 (AID 410; calls by dose curve; also: potency is read from the fitted curve at half-maximal effect). In short, it runs like this: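 Luminescent readout of luciferin formed from Luciferin-ME by human CYP1A2; data normalized against complete inhibition by 57 uM furafylline. Enzyme 20nM, substrate 100uM at Km, 100mM KPO4 buffer, 60 min reaction at room temperature.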
For assay [2], the target named is Glucocorticoid receptor (Homo sapiens) (UniProt P04150). The assay is described as follows: GR-EFC Redistribution (AID 451; calls by dose curve; also: potency is read from the fitted curve at half-maximal effect). Conditions: CHO-K1 GR-EFC translocation, beta-gal luminescence, 2 h. In short, it runs like this: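 Translocation of GR-ED fusion to nuclear EA restores b-gal, read by luminescence after 1 h room-temperature detection. Engineered CHO-K1 biosensor cells, 1,000/well, exposed 2 h at 37 C to titrations up to 46 uM final.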

The target of assay [3] is Mitogen-activated protein kinase 10 (Mus musculus) (UniProt Q61831). The assay is described as follows: JNK3 AlphaScreen Assay (AID 530; active = well fitted curve in either direction with a large enough effect, not every such curve was filed as active;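 also: kinase came from lysate of stimulated human HepG2 cells; signal reports phosphorylation of biotinylated GST-cJun 1-79 at Ser73 with 10 µM ATP; series mostly up to about 57 µM; % is scaled to controls: 0 for no effect and ±100 for the full control effect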). In short, it runs like this: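 Compound titrations were preincubated 15 minutes at room temperature with substrate, antibody and pre-activated JNK3-containing HepG2 lysate. Reactions were started with 10 uM ATP and stopped with EDTA-containing bead buffer for AlphaScreen detection.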
(Alpha assays give light when donor and acceptor beads are brought close together.)

For assay [4], the target named is Cytochrome P450 3A4 (Homo sapiens) (UniProt P08684). The assay is described as follows: qHTS Assay for Activators of Cytochrome P450 3A4 (AID 885). Also: nearly all actives have a fitted effect of over 65% in size. A digest of the protocol:
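Quantitative HTS format: compounds preincubated with 20nM human CYP3A4 and Luciferin-PPXE substrate at KM, reaction started by NADPH regeneration, stopped after 60 min, luciferase luminescence read 20 min later.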

The target in assay [5] is Cytochrome P450 2D6 (Homo sapiens) (UniProt P10635). Description: qHTS Assay for Inhibitors and Substrates of Cytochrome P450 2D6 (AID 891). Also: nearly all actives have a fitted effect of over 60% in size. Also: potency is read from the fitted curve at half-maximal effect. In short, it runs like this: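 Human CYP2D6 (5 nM) with 30 uM Luciferin-ME EGE (at Km) in 100 mM KPO4, compound preincubated 10 min, then NADPH regeneration system for 60 min at room temperature. Luciferin read by luminescence; normalized to 1.43 uM quinidine.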
On the technique in general: Quantitative high-throughput screening tests each substance at several concentrations.

Assay [6] addresses Ubiquitin carboxyl-terminal hydrolase 1 (Homo sapiens) (UniProt O94782). Description: Inhibitors of USP1/UAF1: Pilot qHTS (AID 504865).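 Also: rhodamine fluorescence freed from ubiquitin-rhodamine substrate followed over time; top concentration of the series differs between compounds; % is scaled to controls: 0 for no effect and ±100 for the full control effect; nearly all actives have a fitted effect of over 35% in size.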 A digest of the protocol: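 USP1/UAF1 complex at 1 nM preincubated 15 min at room temperature with compound, then Ub-Rho substrate added at 150 nM final. Fluorescence (480/540 nm) read kinetically in 50 mM HEPES pH 7.8, 0.5 mM EDTA, 1 mM TCEP, 0.1 mg/ml BSA, 0.01% Tween-20.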

Assay [7] concerns the target DNA dC->dU-editing enzyme APOBEC-3G (Homo sapiens) (UniProt Q9HC16). The assay is described as follows: qHTS for inhibitors of Vif-A3G interactions: Validation (AID 588379). Also: 0% is about no effect. A digest of the protocol:
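HeLa cells stably expressing Vif and A3G-eYFP, 700 cells/well, incubated overnight at 37 deg C, then exposed to compound overnight at 37 deg C. Inhibition of Vif-mediated degradation read as increased yellow fluorescence (Ex 488/Em 500-530) by laser-scanning cytometry.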

Assay [8] has as its target 3',5'-cyclic-AMP phosphodiesterase 4B (Homo sapiens) (UniProt Q07343). Description: qHTS Assay for Inhibitors of PDE-IV (AID 607; active = well fitted activation curve with a large enough effect in the main read-out, with a control signal flat, not every such curve was filed as active; also: % of control where 0% means no effect). In short, it runs like this: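 Live HEK293 cells with a modified cyclic nucleotide-gated (CNG) channel report intracellular cAMP via membrane-potential dye fluorescence (ex 535/em 590 nm). Endogenous PDE-IV was targeted. Compounds were tested at up to 22.9 uM final; RO 20-1724 100 uM served as control.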

Assay [9] has as its target Cytochrome P450 2C9 (Homo sapiens) (UniProt P11712). Description: qHTS Assay for Inhibitors and Substrates of Cytochrome P450 2C9 (AID 883). Also: nearly all actives have a fitted effect of over 60% in size. Also: potency is read from the fitted curve at half-maximal effect. A digest of the protocol:
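Turnover of Luciferin-H (100uM, KM) by 10nM human CYP2C9 was measured over 60 min at 37C with NADPH regeneration; inhibitors and some substrates reduce luminescence. Data normalized to sulphaphenazole 57uM.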

Assay [10] concerns the target Cytochrome P450 3A4 (Homo sapiens) (UniProt P08684). The assay is described as follows: qHTS Assay for Inhibitors and Substrates of Cytochrome P450 3A4 (AID 884). Also: potency is read from the fitted curve at half-maximal effect; nearly all actives have a fitted effect of over 50% in size. A digest of the protocol:
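20 nM human CYP3A4 with 25 uM Luciferin-PPXE (at KM) in 200 mM KPO4, preincubated 10 min with compound; NADPH regeneration started a 60 min RT reaction. Luciferin detected by luminescence, normalized to 57 uM ketoconazole as full inhibition.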

The target in assay [11] is Glucocorticoid receptor (Homo sapiens) (UniProt P04150). Description: GR-GFP Redistribution (AID 450;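 active = compounds whose dose series gives a full or clear partial fitted curve of increased nuclear translocation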; also: potency is read from the fitted curve at half-maximal effect). Conditions: U2OS GR-GFP nuclear translocation, laser cytometry, 2 h.
The target of assay [12] is Cytochrome P450 2C19 (Homo sapiens) (UniProt P33261). Description: qHTS Assay for Inhibitors and Substrates of Cytochrome P450 2C19 (AID 899). Also: nearly all actives have a fitted effect of over 60% in size. Also: potency is read from the fitted curve at half-maximal effect. A digest of the protocol:
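Reactions contain 5nM enzyme, 10uM Luciferin-H EGE (KM) and 50mM KPO4; compound preincubates 10 min at 37C, NADPH regeneration starts turnover for 60 min. Luminescence after detection reagent gives activity.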

For assay [13], the target named is Guanine nucleotide-binding protein G(i) subunit alpha-1 (Homo sapiens) (UniProt P63096). Description: qHTS Assay for Inhibitors of RGS12 GoLoco Motif Activity (Green Fluorophore) (AID 879). Also: potency is read from the fitted curve at half-maximal effect. A digest of the protocol:
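Fluorescence polarization assay: 50 nM Gαi1 with 10 nM FITC-labeled RGS12 GoLoco peptide in 10 mM Tris pH 7.5, 150 mM NaCl, 0.1 mM GDP, 0.05% NP40, 10 min at room temperature with compound.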

Assay [14] can be described thus: qHTS Assay for Identification of Small Molecule Agonists for Hypoxia Response Element Signaling Pathway (AID 914; active = well fitted activation curve with a large enough effect in the signal ratio, with a control signal flat, not every such curve was filed as active; the % refers to the signal ratio; also: % of control where 0% means no effect). The conditions noted are these: ME-180 (cervical carcinoma) HRE-bla reporter, beta-lactamase ratio, CoCl2, 17 h; activation: stronger effect = higher value. In short, it runs like this:
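Positive modulation of EC50 CoCl2-induced hypoxia response element signaling is measured in ME-180 cells with a beta-lactamase reporter. Compounds are titrated, incubation runs 17 hours, and %Activity derives from the blue/green ratio.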

A short description of assay [15]: qHTS Assay for Identification of Small Molecule Antagonists for Thrombopoietin (TPO) Signaling Pathway (AID 918). Also: potency is read from the fitted curve at half-maximal effect; nearly all actives have a fitted effect of over 60% in size. Conditions: TPO-dependent cell signaling reporter, antagonist mode. In short, it runs like this: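 Ba/F3 (murine, hTPO-R, GPIIb-luc reporter); overnight IL-3 withdrawal; cpd + TPO 26 pM final (EC50); 24 h 37 C/5% CO2; Steadylite luminescence after 10 min RT.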

The target in assay [16] is Muscarinic acetylcholine receptor M1 (Rattus norvegicus) (UniProt P08482). Description: qHTS Assay for Antagonists of Acetylcholine Muscarinic M1 Receptor: Kinetic Measurement of Intracellular Calcium Response (AID 943).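 Also: Fluo-4 calcium signal as peak divided by basal fluorescence over 4 min; series mostly up to about 35 µM; nearly all actives have a fitted effect of over 75% in size.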 A digest of the protocol: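 Rat M1-CHO cells, 2000/well, overnight → Fluo-4 no-wash dye with probenecid, 1 h 37C → compound 10 min, room temp → basal read 6 s → carbachol EC80 (100 nM) → 4 min kinetic read; peak/basal.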

For assay [17] the target is unchanged. Description: qHTS Assay for Antagonists of Acetylcholine Muscarinic M1 Receptor: Measurement of IP-One Response (AID 944). Also: nearly all actives have a fitted effect of over 75% in size. In short, it runs like this:
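M1-CHO (rat), 2000 cells/well, overnight recovery; cpd 10 min; carbachol EC80 (200 nM), 30 min, HEPES buffer + 50 mM LiCl pH 7.4; IP-One HTRF, Ex 337, Em 620/665 nm.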

The target in assay [18] is Pyruvate kinase (Leishmania mexicana) (UniProt Q27686). Description: qHTS Validation Assay for Inhibitors of Leishmania Mexicana Pyruvate Kinase (AID 945). Also: potency is read from the fitted curve at half-maximal effect. A digest of the protocol:
(§1)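 qHTS eight-point titrations against 0.2 nM LmPYK (E451W) in imidazole buffer pH 7.2 with 0.5 mM PEP, 0.1 mM ADP; 1 h, room temperature. Readout: PKLight luminescence, normalized to neutral DMSO wells.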

Assay [19] addresses Pyruvate kinase PKM (Homo sapiens) (UniProt P14618). Description: qHTS Assay for Activators of Human Muscle Pyruvate Kinase (AID 954; active = well fitted curve in the direction sought with a large enough effect, not every such curve was filed as active;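 also: 0% = uninhibited enzyme and -100% = no enzyme or full thiadiazolimine inhibition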). In short, it runs like this: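 Enzyme was run at intermediate activity so both inhibitors and activators could be detected. ATP formed from ADP and PEP by 0.1 nM human PKM2 during a 1 h room-temperature incubation was quantified by coupled luciferase luminescence.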

For assay [20] the target is unchanged. Description: qHTS Assay for Inhibitors of Human Muscle Pyruvate Kinase (AID 958). A digest of the protocol:
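A coupled luminescent readout tracked ATP made from ADP by purified PKM2. Final conditions included 0.1 nM enzyme, PEP and ADP at 0.5 and 0.1 mM, pH 7.2 imidazole buffer with BSA, and a one-hour room-temperature reaction.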

The target of assay [21] is Pyruvate kinase (Leishmania mexicana) (UniProt Q27686). Description: qHTS Validation Assay for Activators of Leishmania Mexicana Pyruvate Kinase (AID 959). A digest of the protocol:
as §1

The target in assay [22] is Alpha-galactosidase A (Homo sapiens) (UniProt P06280). The assay is described as follows: Counterscreen for Glucocerebrosidase Inhibitors: qHTS Assay for Human alpha-Galactosidase at pH 4.5 (AID 992). Also: 0% is about no effect. In short, it runs like this: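 Read-out is 4-methylumbelliferone fluorescence (365 nm excitation, 440 nm emission) after a pH 10 NaOH/glycine stop. Reactions held 2 nM enzyme and 80 uM substrate at pH 4.5 for 20 min at room temperature.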
In general terms: The purpose of a counterscreen is to sort out artefacts and off-target activity.

Assay [23] concerns the target alpha-glucosidase (Oryza sativa, rice) (UniProt Q653V4). Description: Counterscreen for Glucocerebrosidase Inhibitors: qHTS Assay for Rice alpha-Glucosidase at pH 5.0 (AID 997).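 Also: 0% = full activity with enzyme and -100% = basal without enzyme.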 A digest of the protocol:
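Rice alpha-glucosidase (4 nM final) with 400 uM 4-methylumbelliferyl-alpha-D-glucopyranoside in citrate buffer pH 5.0, 20 min at room temperature, stopped at pH 10; fluorescence 365/440 nm, compounds 0.7 nM–77 uM, AC50 from Hill fits.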

Each structure is given as a SMILES string. A number with no mark means an inactive call. Results filed as inconclusive are left out. Active and inactive are the calls of the source. Unless noted, calls follow the shape of the dose curve; as a rule, active = well fitted curve in the direction sought with a large enough effect; inconclusive = small, poorly fitted or top-dose-only effect, or another doubt; inactive = no such curve, though single readings can be large; an effect the other way counts as inactive or inconclusive.

Cytochrome P450 2D6 (Homo sapiens), sequence (P10635 whole entry, looked up): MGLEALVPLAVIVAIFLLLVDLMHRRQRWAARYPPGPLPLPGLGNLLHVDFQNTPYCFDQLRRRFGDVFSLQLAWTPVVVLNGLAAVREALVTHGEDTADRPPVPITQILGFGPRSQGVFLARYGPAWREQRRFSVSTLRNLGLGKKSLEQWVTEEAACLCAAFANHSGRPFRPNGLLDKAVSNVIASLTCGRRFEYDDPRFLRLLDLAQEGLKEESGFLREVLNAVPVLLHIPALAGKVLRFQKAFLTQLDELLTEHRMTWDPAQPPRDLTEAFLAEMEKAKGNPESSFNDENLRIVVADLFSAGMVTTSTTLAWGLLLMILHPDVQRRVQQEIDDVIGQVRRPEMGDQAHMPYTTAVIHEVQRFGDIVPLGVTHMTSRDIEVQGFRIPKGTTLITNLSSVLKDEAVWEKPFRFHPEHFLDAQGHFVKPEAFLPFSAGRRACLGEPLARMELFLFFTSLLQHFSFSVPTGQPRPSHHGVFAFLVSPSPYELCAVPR
3',5'-cyclic-AMP phosphodiesterase 4B (Homo sapiens), sequence (Q07343 whole entry, looked up): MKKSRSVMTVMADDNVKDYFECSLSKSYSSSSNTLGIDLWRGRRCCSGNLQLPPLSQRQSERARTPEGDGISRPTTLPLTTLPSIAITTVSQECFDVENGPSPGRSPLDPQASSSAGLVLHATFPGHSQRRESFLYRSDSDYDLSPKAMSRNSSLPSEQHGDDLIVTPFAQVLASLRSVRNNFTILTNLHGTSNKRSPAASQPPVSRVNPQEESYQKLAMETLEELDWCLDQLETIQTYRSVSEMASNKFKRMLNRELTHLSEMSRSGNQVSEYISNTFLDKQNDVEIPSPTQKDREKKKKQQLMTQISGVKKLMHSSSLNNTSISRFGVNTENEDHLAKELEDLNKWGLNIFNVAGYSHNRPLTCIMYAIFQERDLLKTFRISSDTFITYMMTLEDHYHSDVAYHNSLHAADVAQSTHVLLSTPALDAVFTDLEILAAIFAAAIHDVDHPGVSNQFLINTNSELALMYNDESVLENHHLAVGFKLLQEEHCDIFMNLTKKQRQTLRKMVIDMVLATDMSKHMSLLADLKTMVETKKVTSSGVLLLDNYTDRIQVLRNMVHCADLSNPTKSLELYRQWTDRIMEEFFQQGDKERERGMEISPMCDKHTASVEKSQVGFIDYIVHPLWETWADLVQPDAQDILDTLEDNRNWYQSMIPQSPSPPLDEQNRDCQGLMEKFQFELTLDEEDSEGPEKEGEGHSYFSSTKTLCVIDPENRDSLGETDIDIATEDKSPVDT
Glucocorticoid receptor (Homo sapiens), sequence (P04150 whole entry, looked up, the tested form may be a part): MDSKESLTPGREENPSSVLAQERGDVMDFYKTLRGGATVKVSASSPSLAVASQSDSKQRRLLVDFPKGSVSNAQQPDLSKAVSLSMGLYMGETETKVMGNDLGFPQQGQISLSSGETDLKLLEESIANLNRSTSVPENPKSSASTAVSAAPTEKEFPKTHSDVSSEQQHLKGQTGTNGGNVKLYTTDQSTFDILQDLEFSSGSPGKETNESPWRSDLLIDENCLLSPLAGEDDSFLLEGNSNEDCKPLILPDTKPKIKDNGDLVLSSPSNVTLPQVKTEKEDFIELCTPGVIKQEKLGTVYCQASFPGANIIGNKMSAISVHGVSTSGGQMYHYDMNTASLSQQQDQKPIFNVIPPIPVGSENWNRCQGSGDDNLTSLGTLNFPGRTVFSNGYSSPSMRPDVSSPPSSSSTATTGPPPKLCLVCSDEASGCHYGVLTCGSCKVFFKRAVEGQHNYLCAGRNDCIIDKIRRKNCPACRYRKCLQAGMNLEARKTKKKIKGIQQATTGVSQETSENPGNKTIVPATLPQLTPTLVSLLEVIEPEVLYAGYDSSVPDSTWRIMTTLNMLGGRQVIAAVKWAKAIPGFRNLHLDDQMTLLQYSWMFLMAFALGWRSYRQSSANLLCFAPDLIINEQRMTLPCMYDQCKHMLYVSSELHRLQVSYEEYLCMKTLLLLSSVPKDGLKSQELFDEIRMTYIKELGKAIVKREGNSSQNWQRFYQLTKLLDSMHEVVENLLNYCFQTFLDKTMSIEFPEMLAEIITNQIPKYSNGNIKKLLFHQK
Cytochrome P450 3A4 (Homo sapiens), sequence (P08684 whole entry, looked up): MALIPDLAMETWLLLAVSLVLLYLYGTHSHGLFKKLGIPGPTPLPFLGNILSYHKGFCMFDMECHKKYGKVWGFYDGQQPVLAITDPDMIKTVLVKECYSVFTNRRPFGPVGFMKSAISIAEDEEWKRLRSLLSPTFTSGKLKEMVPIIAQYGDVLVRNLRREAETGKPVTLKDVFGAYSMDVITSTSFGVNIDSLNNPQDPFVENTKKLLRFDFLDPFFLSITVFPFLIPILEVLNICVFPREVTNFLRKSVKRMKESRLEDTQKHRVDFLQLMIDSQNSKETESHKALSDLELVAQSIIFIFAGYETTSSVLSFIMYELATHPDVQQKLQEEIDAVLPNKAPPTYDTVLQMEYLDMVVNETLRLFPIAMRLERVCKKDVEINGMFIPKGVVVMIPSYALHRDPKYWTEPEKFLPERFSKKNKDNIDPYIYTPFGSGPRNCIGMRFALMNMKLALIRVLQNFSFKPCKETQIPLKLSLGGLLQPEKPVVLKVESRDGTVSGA
Cytochrome P450 2C9 (Homo sapiens), sequence (P11712 whole entry, looked up): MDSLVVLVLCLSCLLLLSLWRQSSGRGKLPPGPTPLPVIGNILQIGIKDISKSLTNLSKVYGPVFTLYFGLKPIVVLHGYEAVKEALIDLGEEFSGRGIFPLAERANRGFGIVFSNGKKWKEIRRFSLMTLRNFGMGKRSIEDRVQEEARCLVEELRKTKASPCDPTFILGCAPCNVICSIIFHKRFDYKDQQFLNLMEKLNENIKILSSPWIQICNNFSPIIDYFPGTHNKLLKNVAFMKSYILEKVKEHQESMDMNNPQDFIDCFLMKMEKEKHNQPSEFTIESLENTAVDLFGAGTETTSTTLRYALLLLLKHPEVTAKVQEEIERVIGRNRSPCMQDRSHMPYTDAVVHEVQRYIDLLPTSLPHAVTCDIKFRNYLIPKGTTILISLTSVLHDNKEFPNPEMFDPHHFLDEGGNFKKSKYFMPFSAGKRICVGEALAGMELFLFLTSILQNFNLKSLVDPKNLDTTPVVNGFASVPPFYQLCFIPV
Cytochrome P450 1A2 (Homo sapiens), sequence (P05177 whole entry, looked up, the tested form may be a part): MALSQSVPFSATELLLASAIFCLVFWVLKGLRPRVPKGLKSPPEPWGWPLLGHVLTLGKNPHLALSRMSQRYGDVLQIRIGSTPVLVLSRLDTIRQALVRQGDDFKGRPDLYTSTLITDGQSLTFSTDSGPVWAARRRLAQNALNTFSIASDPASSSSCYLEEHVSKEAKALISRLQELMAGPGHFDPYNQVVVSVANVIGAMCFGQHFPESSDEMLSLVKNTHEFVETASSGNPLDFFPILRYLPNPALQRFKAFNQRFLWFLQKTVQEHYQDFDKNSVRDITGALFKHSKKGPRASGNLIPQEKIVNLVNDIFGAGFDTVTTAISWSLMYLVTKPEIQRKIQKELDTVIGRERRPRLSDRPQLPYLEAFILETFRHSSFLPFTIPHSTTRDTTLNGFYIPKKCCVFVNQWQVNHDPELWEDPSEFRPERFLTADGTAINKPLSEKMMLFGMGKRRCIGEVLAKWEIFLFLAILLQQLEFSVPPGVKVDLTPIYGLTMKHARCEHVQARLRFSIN
Pyruvate kinase PKM (Homo sapiens), sequence (P14618 whole entry, looked up): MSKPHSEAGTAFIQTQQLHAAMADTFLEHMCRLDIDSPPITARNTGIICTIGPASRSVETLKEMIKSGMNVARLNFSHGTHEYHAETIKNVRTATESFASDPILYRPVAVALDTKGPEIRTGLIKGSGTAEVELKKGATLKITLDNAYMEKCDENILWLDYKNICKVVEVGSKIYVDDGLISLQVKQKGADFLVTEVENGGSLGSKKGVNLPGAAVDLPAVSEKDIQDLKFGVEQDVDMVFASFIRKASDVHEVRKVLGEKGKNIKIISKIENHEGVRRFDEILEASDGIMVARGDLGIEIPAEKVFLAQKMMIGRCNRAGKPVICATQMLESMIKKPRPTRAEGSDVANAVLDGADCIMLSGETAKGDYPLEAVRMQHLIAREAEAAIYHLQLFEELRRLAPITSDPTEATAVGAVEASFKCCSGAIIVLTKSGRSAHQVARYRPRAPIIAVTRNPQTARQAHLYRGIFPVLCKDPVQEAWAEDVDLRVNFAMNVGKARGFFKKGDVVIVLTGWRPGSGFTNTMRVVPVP
DNA dC->dU-editing enzyme APOBEC-3G (Homo sapiens), sequence (Q9HC16 whole entry, looked up): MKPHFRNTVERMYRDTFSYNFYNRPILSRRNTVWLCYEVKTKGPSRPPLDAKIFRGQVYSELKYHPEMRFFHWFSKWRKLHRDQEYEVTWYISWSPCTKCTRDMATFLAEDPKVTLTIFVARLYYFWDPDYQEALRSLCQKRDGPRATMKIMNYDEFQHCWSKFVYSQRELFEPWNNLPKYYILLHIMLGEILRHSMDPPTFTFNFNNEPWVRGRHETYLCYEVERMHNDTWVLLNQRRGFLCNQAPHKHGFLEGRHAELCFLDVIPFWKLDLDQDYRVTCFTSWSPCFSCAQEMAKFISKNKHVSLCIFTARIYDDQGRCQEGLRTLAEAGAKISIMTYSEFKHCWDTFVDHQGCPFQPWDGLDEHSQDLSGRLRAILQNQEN
Cytochrome P450 2C19 (Homo sapiens), sequence (P33261 whole entry, looked up): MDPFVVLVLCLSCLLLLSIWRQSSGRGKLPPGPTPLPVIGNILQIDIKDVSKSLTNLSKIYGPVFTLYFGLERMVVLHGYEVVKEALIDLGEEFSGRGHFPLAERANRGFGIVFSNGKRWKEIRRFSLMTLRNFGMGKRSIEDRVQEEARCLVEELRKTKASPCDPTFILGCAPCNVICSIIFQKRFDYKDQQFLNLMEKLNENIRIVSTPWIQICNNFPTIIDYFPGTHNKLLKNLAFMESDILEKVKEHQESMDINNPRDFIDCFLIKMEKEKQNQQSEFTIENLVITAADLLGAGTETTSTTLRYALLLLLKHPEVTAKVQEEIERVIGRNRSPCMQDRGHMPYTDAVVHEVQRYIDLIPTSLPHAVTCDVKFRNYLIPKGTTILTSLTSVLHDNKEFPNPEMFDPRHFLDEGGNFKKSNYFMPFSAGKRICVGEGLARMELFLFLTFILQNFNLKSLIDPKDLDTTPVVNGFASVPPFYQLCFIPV

Take `CN(CCc1ccc(Cl)c(Cl)c1)[C@H]1CCCC[C@H]1N1CCCC1`: the Potency in [1] was 31.6 µM (active); in [2], above 46 µM; in [5], 0.0063 µM (active). Further, the molecule was called inactive in assay [3] and in [7]. Moreover, the Potency entry in assay [4] and in assay [6] was “inactive” throughout.
As for `CCCc1cc2c(n1Cc1cccc(Cl)c1)C(C)C1CN(C(=O)c3ccccc3)C(C)(C(=O)OC)C21` (centres undefined), the results for the Potency in [1], in assay [9] and in [10] were 31.6 µM (active), 5.01 µM (active) and 5.01 µM (active), respectively. For the same molecule, the result in assay [3] and in [8] was inactive. For the same molecule, the Potency entry in assay [4] is “inactive”.
For the molecule `c1cc2cc(c1)C[n+]1ccc(c3ccccc31)NCc1ccc(cc1)CNc1cc[n+](c3ccccc13)C2`, the Potency entry in assay [1] and in [6] was “inactive” each time. The Potency in assay [11] was above 46 µM; in assay [9], 2.51 µM (active). Moreover, the molecule was called inactive in assay [8] and in assay [7].
On to `O=C(O)[C@H]1C[C@@H]1[C@H](NP(=O)(c1ccccc1)c1ccccc1)c1ccccc1`, for which, in assay [1], the Potency entry is “inactive”. The outcome in assay [3] and in assay [8] was inactive.
Take `CN[C@H]1[C@H]2[C@H]3CCN2C[C@@H]1O3`: the Potency entry in [1], in [9], in assay [5] and in assay [12] was “inactive” throughout. Besides, the Potency in assay [2] is above 46 µM.
On to `CCCC[C@@H]1C[C@H]1C(NP(=O)(c1ccccc1)c1ccccc1)c1ccc(Cl)cc1` (some centres undefined), for which the Potency result in assay [1] and in assay [5] was “inactive” in each case. Also, the result in assay [3] was inactive.
In the case of `CN[C@@H](C)[C@@H](O)c1ccccc1`, the Potency in assay [1] is 3.16 µM (active); in assay [11], above 46 µM; in assay [2], above 46 µM; in assay [13], 7.94 µM (active); in assay [9] it was 0.794 µM (active); in assay [5], 12.6 µM (active). Moreover, the Potency is 1.58 µM (active) in assay [12], 3.16 µM (active) in [15], 10 µM (active) in assay [18] and 7.94 µM (active) in [20]. Besides, the result in assay [8], in [19], in [21], in [22] and in assay [23] was inactive. Further, the Potency entry in [4], in assay [16] and in [17] was “inactive” throughout. Further, the activation in [14] was 24.4%.
